High-throughput results (PubChem)
Only some compounds are listed: those with a hit (about 2.6% of all), similar ones and a draw of the others.
mut p53 react – restores mutant p53 pathway signaling in SW480 cells; AID 624151; SW480 PUMA-promoter luciferase, p53 mutant reactivation; 28,000 tested, 1.5% active; activation, % at 9.98 µM; in the data active = activation above about 52%
p53 mut binder – binds human mutant p53 on microarray. small molecule microarray binding, anti-GST fluorescence. calls only. 17,000 tested, 0.4% active;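 active = compounds whose four printed spots each glow above background more than chance allows, each with a p-value under 7%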
STAT3 binder – STAT3 (human) binding. P40763. Small molecule microarray, His-STAT3 binding, anti-His fluorescence. calls only. 17,000 tested, 0.2% active. AID 624138;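 active = compounds whose four printed spots each show fluorescence over background unusually high for their array block, chance value under 7%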
Myc binder – binds human c-Myc on microarray; P01106; calls only; 17,000 tested, 1.5% active; small molecule microarray, His-c-Myc binding, anti-His fluorescence;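 active = spot fluorescence over background with P-value below 7% in all four replicate spots, showing protein binding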;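 note: score is binary with 100 for all four spots passing and 0 otherwise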
NFkB binder – binds human NF-kappa-B p105 on microarray | P19838 | Small molecule microarray, anti-His fluorescence binding | calls only | 17,000 tested, 1.3% active | AID 624139;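 active = spot fluorescence over background significantly raised, with a chance value under 7% in all four replicate spots of the compound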;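 note: probe protein is his-tagged human p50 processed subunit at 1 µg/ml; raw spot fluorescence signals with no normalization applied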
An asterisk follows results filed as active; i = inactive; . = not tested or not shown; + = active, no number.

SMILES	mut p53 react	p53 mut binder	STAT3 binder	Myc binder	NFkB binder
CCCN(C)C[C@@H]1OCCCC[C@@H](C)Oc2ccc(NC(=O)Nc3cccc4ccccc34)cc2C(=O)N([C@H](C)CO)C[C@@H]1C	.	i	i	+	+
CC(NS(=O)(=O)c1ccc(Br)cc1)C(=O)Nc1ccccc1 (stereo not drawn)	-27	i	i	i	i
O=C(COc1cccc2ccccc12)Nc1cc(C(=O)O)cc(C(=O)O)c1	-20	.	.	.	.
CC(=O)NCCNC(=O)c1cc2ccccc2oc1=O	-2	.	.	.	.
COc1ccc(C(=O)n2nc(-c3ccc(Cl)cc3)nc2NCc2ccco2)cc1	118*	.	.	.	.
CC1(C)CC(=O)c2c(O)cc(OCC(=O)c3cccc([N+](=O)[O-])c3)cc2O1	75*	.	.	.	.
O=C(CC1NC(=O)NC1=O)Nc1ccc(F)cc1 (stereo not drawn)	-2	.	.	.	.
Cc1ccc(-c2nn(CCC(=O)Nc3cccc(Cl)c3)c(=O)c3ccccc23)cc1	5	.	.	.	.
O=C(COc1ccc([N+](=O)[O-])cc1)Nc1cccc(-c2nc3cc(Cl)ccc3o2)c1	60*	.	.	.	.
O=C(Nc1ccccc1C(=O)NCc1ccco1)c1ccc(-c2ccccc2)cc1	58*	.	.	.	.
CC(C)=CCN(C(=O)C#Cc1ccccc1)[C@H](CO)c1ccccc1	.	i	i	i	+
CN1C(=O)c2ccccc2C(C(=O)NCc2ccco2)C1c1cn(C)c2ccccc12 (stereo not drawn)	1	.	.	.	.
CC(C)CC(NS(=O)(=O)c1cccc2nsnc12)C(=O)O (stereo not drawn)	-7	i	i	+	+
Cc1nc2ccc(NC(=S)NCCCO)cc2nc1C	26	i	i	+	i
COc1ccc(-c2nnc(SCc3ccc([N+](=O)[O-])c(OC)c3)n2-c2ccccc2)cc1	5	.	.	.	.
O=C(O)[C@H]1O[C@@H](Oc2cc(O)c3c(=O)c(-c4ccc(O)cc4)coc3c2)[C@H](O)[C@@H](O)[C@@H]1O	-11	i	i	i	i
C[C@@H]1CCCCO[C@H](CN(C)Cc2ccncc2)[C@H](C)CN([C@@H](C)CO)C(=O)c2cc(NC(=O)Nc3ccccc3)ccc2O1	-6	i	i	i	i
COc1ccc(C)cc1S(=O)(=O)N(CC(=O)O)c1cc(C)cc(C)c1	2	.	.	.	.
Cc1ccc(NC(=O)CNC(=O)c2ccco2)cc1	59*	i	i	i	i
CCOc1cccc2cc(C(=O)NCc3cccnc3)c(=O)oc12	-9	i	i	i	i
O=C(COc1ccc(Cl)cc1)Nc1ncccn1	74*	.	.	.	.
C[C@@H]1CN([C@H](C)CO)C(=O)Cc2cc(NC(=O)CCN3CCOCC3)ccc2O[C@H]1CN(C)Cc1ccc(-c2ccccc2)cc1	-1	i	i	i	i
CC(C)NC(=O)Nc1ccc2c(c1)C(=O)N([C@@H](C)CO)C[C@H](C)[C@@H](CN(C)C(=O)Nc1ccccc1)OCCCC[C@@H](C)O2	26	i	i	+	+
Cc1cc(C(F)(F)F)c(C#N)c(SCC(=O)Nc2ccc(Cl)cc2)n1	124*	i	i	i	i
Cn1cnnc1SCC(=O)c1ccc2c(c1)OCCO2	-14	i	i	i	i
SMILES	mut p53 react	p53 mut binder	STAT3 binder	Myc binder	NFkB binder
CC(C)NC(=O)Nc1ccc2c(c1)C(=O)N([C@@H](C)CO)C[C@H](C)[C@@H](CN(C)Cc1ccccc1)OCCCC[C@@H](C)O2	-1	i	i	+	i
COCCOC(=O)N1C(=O)[C@@]2(c3cc(C#CC4=CCCCC4)ccc31)[C@H](C(=O)N1CCN(c3ncccn3)CC1)[C@H]1C(=O)O[C@H](c3ccccc3)[C@H](c3ccccc3)N1[C@@H]2c1ccc(O)cc1	.	i	i	i	i
Cc1cc(OCC(=O)NCc2ccccn2)c(C)cc1Br	119*	.	.	.	.
COc1cc2c(cc1NC(=O)CCOc1ccccc1C)oc1ccccc12	19	.	.	.	.
Cc1ccc2nc(-c3ccc(NC(=O)C(C)Oc4ccc5c(C)cc(=O)oc5c4)cc3)sc2c1 (stereo not drawn)	77*	.	.	.	.
CC(C)(Oc1ccc(Cl)cc1)C(=O)NCc1ccco1	3	.	.	.	.
COc1ccccc1CNC(=O)c1cc2ccccc2oc1=O	88*	.	.	.	.
Clc1cccc(C=NC=Nc2cccc(Cl)c2)c1	73*	i	i	i	i
COc1ccccc1N(CC(=O)N(C)C)S(=O)(=O)c1ccc(C)cc1	-6	.	.	.	.
COC(=O)C(NC(=O)c1ccccc1)(c1c(C)[nH]n(-c2ccccc2)c1=O)C(F)(F)F (stereo not drawn)	-9	i	i	i	i
CC(C)(C)C(=O)CSc1nnc(-c2ccco2)o1	70*	i	i	i	i
